9 molecules from PubChem BioAssay (NCI) can be followed below.

Some test systems named below: SR leukemia; RPMI-8226 leukemia; OVCAR-8 ovarian; OVCAR-5 ovarian; OVCAR-4 ovarian; SK-OV-3 ovarian; IGROV1 ovarian; OVCAR-3 ovarian; HS 578T breast; NCI/ADR-RES ovarian; T-47D breast; MDA-MB-435 melanoma; SW-620 colon; MCF7 breast; HCT-116 colon; HCC-2998 colon; KM12 colon; BT-549 breast.
Holding throughout (assay): NCI-60 one-dose screen, 48 h (100 = growth as untreated, 0 = no growth, -100 = all killed)
Common to all, as to conditions: 10 µM unless noted

This is part of a sample that, as a whole, favours compounds with a hit. Of some 83,000 tested, about 20% had one in any assay.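 Results are percent growth after 48 hours of single-concentration exposure. 100 means growth as in untreated cells, lower positive values show inhibition; negative values down to -100 show cell death.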 A number with no mark means an inactive call. Activity calls are given as the source filed them. How the source made its calls: active means growth percent below 10; inactive means the rest.

Take `O=C(Nc1ccc(Cl)cn1)C1(c2ccccc2)CCCCC1`: the growth in the test on SR leukemia was -14.5% (active); in the test with RPMI-8226 leukemia, 93%; in the test with OVCAR-8 ovarian it was 113%; in the test with OVCAR-5 ovarian it was 102%; in the test with OVCAR-4 ovarian it was 91.6%; in the test on SK-OV-3 ovarian it was 117%. For the same molecule, the growth in the test on IGROV1 ovarian was 534%; with OVCAR-3 ovarian it was 118%; in the test with HS 578T breast, 107%; with NCI/ADR-RES ovarian, 125%; in the test on T-47D breast, 94.7%; in the test on MDA-MB-435 melanoma, 125%. The growth in the test with SW-620 colon is 96.6%; with MCF7 breast, 96.3%; with HCT-116 colon it was 117%; with HCC-2998 colon, 99.1%; in the test with KM12 colon it was 101%.

Turning to `O=S(=O)(O)CCI`, the growth is 116% in the test on SR leukemia; 115% in the test with RPMI-8226 leukemia; 113% in the test on OVCAR-8 ovarian; 108% in the test on OVCAR-5 ovarian; 105% in the test with OVCAR-4 ovarian; 111% in the test with SK-OV-3 ovarian. For the same molecule, the growth in the test with IGROV1 ovarian was 110%; in the test with OVCAR-3 ovarian it was 114%; with HS 578T breast, 100%; with NCI/ADR-RES ovarian, 105%; in the test with T-47D breast it was 99.4%; in the test with MDA-MB-435 melanoma, 114%. Also, the growth in the test on SW-620 colon is 102%; in the test on MCF7 breast it was 98.3%; in the test on HCT-116 colon, 98.3%; with HCC-2998 colon it was 110%; with KM12 colon, 114%.

As to `Brc1c(-c2ccncc2)nc2n1CCS2`, the growth was 52.9% with SR leukemia; 60.2% with RPMI-8226 leukemia; 94.6% with OVCAR-8 ovarian; 102% in the test on OVCAR-5 ovarian; 109% with OVCAR-4 ovarian; 116% in the test with SK-OV-3 ovarian. The growth with IGROV1 ovarian is 0.69% (active); with OVCAR-3 ovarian, 97.6%; in the test with HS 578T breast, 117%; in the test with NCI/ADR-RES ovarian, 107%; in the test on T-47D breast, 100%; in the test with MDA-MB-435 melanoma, 94%. Moreover, the growth in the test with SW-620 colon was 105%; in the test on MCF7 breast it was 110%; in the test with HCT-116 colon, 85%; in the test on HCC-2998 colon it was 116%; with KM12 colon, 116%.

With `CCCCCCNC(=O)Oc1ccc(/C(=C(/C)Cc2ccc(OC)cc2)c2ccc(OCCN3CCCCC3)cc2)cc1`, the growth was -0.659% (active) in the test with SR leukemia; 76.5% in the test on RPMI-8226 leukemia; 81.2% in the test on OVCAR-8 ovarian; 90.5% with OVCAR-5 ovarian; 81% with OVCAR-4 ovarian; 88.8% with SK-OV-3 ovarian. In addition, the growth in the test on IGROV1 ovarian is 95.1%; in the test on OVCAR-3 ovarian, 93.9%; in the test on HS 578T breast it was 80%; with NCI/ADR-RES ovarian, 86.3%; in the test on T-47D breast, 42%; in the test with BT-549 breast it was 92.5%. Besides, the growth with MDA-MB-435 melanoma was 91.5%; with MCF7 breast it was 30.6%; in the test with HCT-116 colon, 63.7%; in the test on HCC-2998 colon, 94.9%; in the test on KM12 colon it was 85.6%.

Take `COc1ccc(C(=O)NCCNc2nccc(-c3c(-c4ccc(F)cc4)nc4sccn34)n2)cc1`: the growth in the test on SR leukemia is 44.1%; in the test with RPMI-8226 leukemia it was 40.5%; in the test with OVCAR-8 ovarian it was 49.4%; in the test on OVCAR-5 ovarian, 62.4%; in the test with OVCAR-4 ovarian, 80.5%; with SK-OV-3 ovarian, 70.6%. Further, the growth in the test on IGROV1 ovarian is 31%; in the test with OVCAR-3 ovarian, 80.7%; in the test on HS 578T breast, 28.7%; in the test on NCI/ADR-RES ovarian, 62.3%; with T-47D breast, 58.2%; in the test on MDA-MB-435 melanoma, 43.6%. In addition, the growth in the test on SW-620 colon was 52.3%; in the test with MCF7 breast it was 25.1%; in the test with HCT-116 colon it was 31.8%; in the test on HCC-2998 colon, 97%.

Consider `CC(=O)Nc1nc(C)c(C(=O)NNC(=O)Nc2ccccc2)s1`, for which the growth is 95.9% with SR leukemia; 91.7% with RPMI-8226 leukemia; 113% with OVCAR-8 ovarian; 108% with OVCAR-5 ovarian; 109% in the test with OVCAR-4 ovarian; 105% in the test with SK-OV-3 ovarian. Further, the growth in the test on IGROV1 ovarian is 141%; in the test with OVCAR-3 ovarian it was 100%; in the test on HS 578T breast it was 102%; with NCI/ADR-RES ovarian, 98.6%; in the test with T-47D breast it was 91.1%; in the test with MDA-MB-435 melanoma, 128%. The growth with SW-620 colon is 100%; in the test on MCF7 breast, 100%; in the test with HCT-116 colon it was 102%; in the test on HCC-2998 colon, 104%; in the test with KM12 colon it was 98.6%.

With `COc1ccc(C2CC(=O)c3c(O)cc(OC4OC(COC5OC(C)C(O)C(O)C5O)C(O)C(O)C4O)cc3O2)cc1O` (configuration not stated), the growth in the test with SR leukemia was 130%; in the test on RPMI-8226 leukemia, 123%; in the test on OVCAR-8 ovarian it was 94.8%; in the test on OVCAR-5 ovarian it was 96.7%; in the test with OVCAR-4 ovarian, 103%; in the test on SK-OV-3 ovarian, 118%. In addition, the growth in the test on IGROV1 ovarian was 37.7%; with OVCAR-3 ovarian, 131%; in the test on HS 578T breast, 106%; with NCI/ADR-RES ovarian, 109%; in the test with T-47D breast, 121%; in the test on MDA-MB-435 melanoma, 102%. Moreover, the growth with SW-620 colon was 113%; in the test on MCF7 breast, 95.1%; in the test with HCT-116 colon it was 43.6%; in the test with HCC-2998 colon it was 129%; in the test on KM12 colon, 124%.

In the case of `O=C(Nc1ccc(-n2cc(-c3ccncc3)c(-c3ccc(Cl)c(O)c3)n2)cc1)c1cc(C(F)(F)F)cc(C(F)(F)F)c1`, the growth in the test on SR leukemia is 23.9%; in the test with RPMI-8226 leukemia, 27.6%; in the test with OVCAR-8 ovarian, 65.4%; with OVCAR-5 ovarian, 84.5%; with OVCAR-4 ovarian, 70%; with SK-OV-3 ovarian, 72.4%. The growth was 70.5% in the test on IGROV1 ovarian; 53.2% in the test on OVCAR-3 ovarian; -4.23% (active) in the test with HS 578T breast; 72.9% in the test on NCI/ADR-RES ovarian; 47.9% with T-47D breast; 52.5% in the test on MDA-MB-435 melanoma. Also, the growth is 81.4% in the test on SW-620 colon; 30.3% with MCF7 breast; 33.6% in the test with HCT-116 colon; 74.2% in the test with HCC-2998 colon; 28% with KM12 colon.

As to `CCn1cnc(C[C@H](NC(=O)[C@@H](NC(=O)Nc2cc(C(F)(F)F)cc(C(F)(F)F)c2)C(C)C)C(=O)OC)c1`, the growth in the test on SR leukemia was -35.5% [100 µM] (active); in the test on RPMI-8226 leukemia, -52.4% [100 µM] (active); in the test with OVCAR-8 ovarian, -81.6% [100 µM] (active); with OVCAR-5 ovarian it was -94.9% [100 µM] (active); in the test on OVCAR-4 ovarian, -96.2% [100 µM] (active); with SK-OV-3 ovarian, -100% [100 µM] (active). In addition, the growth is -71.5% [100 µM] (active) in the test with IGROV1 ovarian; -89.5% [100 µM] (active) with OVCAR-3 ovarian; 7.39% [100 µM] (active) in the test on HS 578T breast; 0.865% [100 µM] (active) in the test with NCI/ADR-RES ovarian; -77.8% [100 µM] (active) with T-47D breast; -87.1% [100 µM] (active) in the test with MDA-MB-435 melanoma. Also, the growth with SW-620 colon is -44.1% [100 µM] (active); with MCF7 breast, -55.7% [100 µM] (active); in the test with HCT-116 colon it was -88.1% [100 µM] (active); in the test with HCC-2998 colon, -86.3% [100 µM] (active); in the test with KM12 colon, -81.9% [100 µM] (active).
